68 molecules from PMC4552634, “A New Set of Chemical Starting Points with Plasmodium falciparum Transmission-Blocking Potential for Antimalarial Drug Discovery” (PLoS ONE, 2015) can be followed below.

Structures are written as SMILES. About 3,200 (25%) of roughly 13,000 compounds showed an effect of 50% or more. The list shows a part of the results.

This experiment concerns P. falciparum stage V gametocytes. Further details: BacTiter-Glo ATP luminescence viability of purified stage V gametocytes in 384-well plates, per cent inhibition versus DMSO. To be noted: 48 h, 5 µM; inhibitor.
One may read the % Inhibition as the relative decrease from the control value, in per cent. `CN1CCC(Oc2ccc(CN3CC[C@H](NC(=O)c4cccc(C#N)c4)C3)c3ccccc23)C1` (stereo partly drawn) [TCMDC-135277]: the “% Inhibition” value is 88.31%. Turning to `O=C(C=Cc1ccc(Cl)c(Cl)c1)NCCCCCN1CCCC(CCCNC(=O)C2CC2c2ccccc2)C1` (centres unmarked) [TCMDC-139578], the “% Inhibition” value amounted to 25.82%. Then `Cc1sc2ccc(Cl)cc2c1S(=O)(=O)Nc1ccc2nccc(N3CC(C)NC(C)C3)c2c1` (stereo not drawn) [TCMDC-139550], with 20.27%. Then `O=C(NC1CCCCC1)N(Cc1ccc(-c2cccc(CNCc3ccc4c(c3)OCO4)c2)cc1)C1CCN(Cc2ccccc2)CC1` [TCMDC-140640], with 55.3%.

`Oc1ccc(CCNc2nc(N/N=C/c3ccc(Cl)cc3)nc(N3CCNCC3)n2)cc1` [TCMDC-138543]: the “% Inhibition” value was -10.01%. `C=CCc1cccc(OC)c1OCCCON1C(N)=NC(N)=NC1(C)C` [TCMDC-131337]: the “% Inhibition” value amounted to -10.44%.

`COc1nc(Nc2cccc(C)c2)nc(OC)n1` [TCMDC-124204]: the “% Inhibition” value is -12.01%. `CC[C@H](C)CNC(=O)c1cncc(-c2ccc(CNC3CCCC3)cc2)c1` [TCMDC-134232]: the “% Inhibition” value is 8.826%. As for `S=C(NCCc1ccc(Cl)cc1)N1CCC(CN2CCC(c3c[nH]c4ccccc34)CC2)CC1` [TCMDC-140193], the “% Inhibition” value stood at 39.79%. Then `COc1c(I)cc(Cc2cnc(N)nc2N)cc1I` [TCMDC-138050], with -8.492%. Turning to `COc1ccc(-c2ccc(NC(=O)c3ccc(Cl)cc3)cc2)cc1CN1CCN(C)CC1` [TCMDC-132512], the “% Inhibition” value worked out at 92.99%.

On to `CN(C)c1nc2cc(-n3cnc4cc(-c5ccc(Cl)cc5)sc4c3=O)ccc2n1CCCN1CCCCC1` [TCMDC-138925], for which the “% Inhibition” value stood at 34.32%. To `COc1ccccc1C(=O)Nc1ccc(Nc2nc(C)cc(N(C)C)n2)cc1` [TCMDC-124728] belongs -11.89%. To `O=C(Nc1cccc(CN2CCCN(CC3CCCCC3)CC2)c1)c1cc2ccccc2s1` [TCMDC-141863] belongs -96.88%; to `Oc1cc(Nc2ccnc3cc(-c4ccc(CN5CCCCC5)o4)ccc23)c(Cl)cc1F` [TCMDC-138485], 11.9%. For the molecule `CC1CN(Cc2cccc(F)c2)CCN1c1ccc(NC(=O)c2cccs2)cc1` (stereo not drawn) [TCMDC-135009], the “% Inhibition” value is 3.6%. Then `CCCOc1ccc(NC(=O)c2cccs2)cc1Cl` [TCMDC-141129], with 16.1%; and `COc1ccc(NC(=O)c2ccc(-c3ccc(-c4cccnc4)cc3)c(C)c2)cc1OCCN(C)C` [TCMDC-138989], with 38.05%.

As to `CC(=O)Nc1nc(C(=O)Nc2cccc(-c3ccc(-c4nc5c(C)cccc5[nH]4)cc3)c2)cs1` [TCMDC-137123], the “% Inhibition” value was determined as 80.9%. On to `COc1ccc(NC(=O)/C=C/c2ccc(Oc3ccccc3Cl)c([N+](=O)[O-])c2)cc1OCCN(C(C)C)C(C)C` [TCMDC-140388], for which the “% Inhibition” value stood at -71.01%.

Turning to `Fc1ccc2[nH]cc(CCN3CCC(CNCc4ccccc4)CC3)c2c1` [TCMDC-131984], the “% Inhibition” value was 53.36%.

In the case of `FC(F)(F)Oc1ccc(-c2cnc3ccc(NCc4ccncc4)nn23)cc1` [TCMDC-136681], the “% Inhibition” value is reported as 34.75%.

As to `NC1=NC(c2ccccc2)(c2ccccc2)C(=O)N1CCCCc1ccccn1` [TCMDC-132209], the “% Inhibition” value is -31.55%. With `O=C(NCC1CC1)C1CCN(C(c2ccccc2)c2ccc(Cl)c(Cl)c2)CC1` (centres unmarked) [TCMDC-135515], the “% Inhibition” value was 70.5%. For `NC1=NC2(CCCCC2)N(OCCCCCCN2C(=O)c3ccccc3C2=O)C(N)=N1` [TCMDC-140537], the “% Inhibition” value came out at 2.277%. With `c1ccc(Oc2ccc(Nc3ccnc4cc(-c5ccc(CN6CCNCC6)o5)ccc34)cc2)nc1` [TCMDC-138421], the “% Inhibition” value came to 97.92%. Then `FC(F)(F)c1ccccc1OCc1cc(-c2ccncc2)c(COc2ccccc2C(F)(F)F)cc1C1=CCNCC1` [TCMDC-134498], with 112.2%. To `CCNc1cc(C(=O)N[C@@H](Cc2ccco2)[C@H](O)CNC2CCCCC2)cc(N2CCCCS2(=O)=O)c1` [TCMDC-135304] belongs 34.63%. For `CN(C)CCn1cc(C(=O)c2cc(Cl)ccc2O)cc1-c1nc2ccccc2c(=O)[nH]1` [TCMDC-125021], the “% Inhibition” value was found to be -20.22%. Then `N#CCCN1CCN(Cc2ccc(-c3ccc(-c4nc5ccc(F)cc5[nH]4)s3)cc2)CC1` [TCMDC-133861], with -54.51%. To `CCOc1ccc(-c2nonc2NC(=O)c2ccc(Cl)cc2)cc1OCC` [TCMDC-125210] belongs 29.52%. Take `COc1ccc(NC(=O)[C@H](CC(C)C)Nc2cc(C)nc(NCCOc3ccccc3)n2)cc1` [TCMDC-134760]: the “% Inhibition” value is recorded as 36.25%. Then `C=C[C@H]1CN(CCCCCCC)CC[C@H]1CCN(C)c1ccnc2ccc(OC)cc12.O=C(O)C(=O)O` [TCMDC-139276], with 8.689%.

`OCCc1ccc(Nc2nccc(-c3nnc4ccccn34)n2)cc1` [TCMDC-138924]: the “% Inhibition” value was found to be -13.1%. Regarding `COc1ccc(-c2nc3ccc(C)nc3nc2-c2ccc(OC)cc2)cc1` [TCMDC-142014], the “% Inhibition” value is listed as 17.71%. To `CCC(CC)n1c(COC)cc2c3c(N)nc(N)nc3ccc21` [TCMDC-137313] belongs -40.93%; to `O=C(Nc1ccc(CN2CCN(S(=O)(=O)c3cccc(Cl)c3)CC2)cc1)c1cccs1` [TCMDC-136319], 27.89%. Then `COc1ccc2c(c1)[nH]c1c(/C=C/c3ccc([N+](=O)[O-])cc3)nccc12` [TCMDC-125486], with 8.204%. To `C=CCn1c(C)cc(C(=O)COc2ccc(S(=O)(=O)N3CCOCC3)cc2[N+](=O)[O-])c1C` [TCMDC-124326] belongs 33.1%; to `C=CCC(CC=C)N1C(=O)C(c2ccccc2)(c2ccccc2)N=C1N` [TCMDC-136807], 5.028%. For the molecule `COc1cccc(CN2CCN(C(c3ccccc3)c3ccccc3)CC2)c1O` [TCMDC-125556], the “% Inhibition” value is recorded as -14.13%. Take `Cc1cnc(Nc2cccc(CCN3CCOCC3)c2)nc1NC(C)C` [TCMDC-133533]: the “% Inhibition” value came to 57.17%.

Take `CCOC(=O)c1ccc(NC(=O)Nc2ccc(-c3ccc(-c4nc5ccc(C(F)(F)F)cc5[nH]4)cc3)cc2)cc1` [TCMDC-133260]: the “% Inhibition” value is 23.97%. Take `Cc1cc(Cl)ccc1OC(C)C(=O)N1CCc2ccccc21` (centres unmarked) [TCMDC-123620]: the “% Inhibition” value is listed as -14.46%. Turning to `CCOC(=O)C(NC(=O)Cc1ccccc1)C(C)C` (centres unmarked) [TCMDC-131334], the “% Inhibition” value was -5.463%. To `COc1ccc(-c2cccc(NC(=O)c3cccc(C#N)c3)c2)cc1CN1CCCC1` [TCMDC-132623] belongs 25.04%. As for `O=C(Nc1cccc(CN2CCCN(Cc3ccc4c(c3)OCO4)CC2)c1)c1cc2ccccc2s1` [TCMDC-141865], the “% Inhibition” value is listed as 83.34%. For the molecule `CCCc1cc(C)ccc1OCCCON1C(N)=NC(N)=NC1(C)C` [TCMDC-131320], the “% Inhibition” value was determined as 40.89%. Consider `NC(N)=NC(=O)Nc1cc(Br)c(Br)c(Br)c1` [TCMDC-137506], for which the “% Inhibition” value worked out at -8.388%. Turning to `CS(=O)(=O)N(c1ccc(F)cc1)c1cc(C(=O)N[C@@H](Cc2ccccc2)[C@H](O)CNCc2cccc(C(F)(F)F)c2)cc(N2CCCC2=O)c1` [TCMDC-138920], the “% Inhibition” value is given as -15.57%. For `CC(C)(C)CNc1noc(-c2sccc2Br)n1` [TCMDC-134187], the “% Inhibition” value is reported as -20.57%. To `COc1ccc(C(=O)CCC(=O)N(Cc2ccc(-c3ccc(CNCCc4ccc(S(C)(=O)=O)cc4)cn3)cc2)C2CCN(Cc3ccccc3)CC2)cc1F` [TCMDC-141516] belongs 12.43%; to `Fc1ccc2[nH]c(-c3ccc(-c4ccc(CN5CCC(CCN6CCCCC6)CC5)cc4)s3)nc2c1` [TCMDC-133932], 102.4%.

Consider `Cc1cccc2nc(-c3ccc(-c4cccc(CNCCN5CCNCC5)c4)cc3)[nH]c12` [TCMDC-132867], for which the “% Inhibition” value was 101.3%. With `CCOc1ccc(-n2nc3c(Cl)nnc(-c4ccccc4)c3c2-c2ccccc2)cc1` [TCMDC-123899], the “% Inhibition” value came to -2.574%.

As for `Cc1ccc(-c2nc3ccc(C(=O)NC4CCN(Cc5ccccc5)CC4)cc3[nH]2)cc1` [TCMDC-133073], the “% Inhibition” value turned out to be 5.058%.

Regarding `CCCCCOc1ccc(C(O)C(CN2CCCCC2)c2ccccc2)cc1` (centres unmarked) [TCMDC-124165], the “% Inhibition” value was 1.137%.

In the case of `CC(=O)Nc1ncc(C(=O)Nc2cccc(-c3cccc(-c4nc5ccc(C(F)(F)F)cc5[nH]4)c3)c2)s1` [TCMDC-136918], the “% Inhibition” value was found to be 17.49%. To `Cc1ccc(NC(=O)c2cccc(CN3CCCN(Cc4cccc(O)c4)CC3)c2)cc1C` [TCMDC-135979] belongs 91.29%; to `CCOC(=O)c1c(C)noc1Nc1cccc(C)c1C` [TCMDC-131454], -30.94%. Take `COc1ccc(COc2cc(NCCCN)nc3ccccc23)cc1` [TCMDC-139286]: the “% Inhibition” value came to 99.04%. As for `N#Cc1cccc(C(=O)Nc2ccc(-c3cccc(CN4CCC(O)CC4)c3)cc2)c1` [TCMDC-132670], the “% Inhibition” value is listed as -58.6%. In the case of `COc1ccc(C2CC(c3cccs3)=NN2C(=O)COc2cccc(C(C)=O)c2)cc1OC` (centres unmarked) [TCMDC-125111], the “% Inhibition” value is given as -18.64%.

Turning to `CC(=O)Nc1ccc(C(=O)Nc2ccc(-c3cccc(-c4nc5ccc(F)cc5[nH]4)c3)cc2)cn1` [TCMDC-136822], the “% Inhibition” value was -42.62%.

In the case of `CC(C)N1CCC(N(Cc2ccc(-c3ccc(C(F)(F)F)cc3)cc2)C(=O)Cn2c(CCc3cccc(F)c3F)cc(=O)c3cn(C)nc32)CC1` [TCMDC-136048], the “% Inhibition” value came out at 117.7%. Consider `CN(C(=O)c1cc2c(-c3cncnc3)cccc2[nH]1)c1ccccc1` [TCMDC-134637], for which the “% Inhibition” value is on record as 36.22%.

Consider `CC(=O)N(C)c1ccc(C(=O)Nc2cccc(-c3cccc(-c4nc5ccc(C(F)(F)F)cc5[nH]4)c3)c2)cc1` [TCMDC-136849], for which the “% Inhibition” value is -19.52%. As to `CCN(CC)CCN(Cc1ccc(-c2ccc(C(F)(F)F)cc2)cc1)C(=O)Cn1c(SCc2ccc(F)cc2)nc(=O)c2ccccc21` [TCMDC-140983], the “% Inhibition” value is given as 87.16%.
